RXFP1 antagonist: blocks the human relaxin receptor RXFP1. Q9HBX9. HEK293-RXFP1, relaxin-stimulated cAMP HTRF, 30 min; stronger effect = lower value. activity change, negative = inhibition, % at 57.5 µM. 0.59% of 350,000 active. AID 1259400;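 active = activity change of -60% or lower, but not beyond a set lower limit; inconclusive = change between -60% and -40%, or beyond the set limit; inactive = change above -40%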
Target sequence (Q9HBX9 whole entry, looked up): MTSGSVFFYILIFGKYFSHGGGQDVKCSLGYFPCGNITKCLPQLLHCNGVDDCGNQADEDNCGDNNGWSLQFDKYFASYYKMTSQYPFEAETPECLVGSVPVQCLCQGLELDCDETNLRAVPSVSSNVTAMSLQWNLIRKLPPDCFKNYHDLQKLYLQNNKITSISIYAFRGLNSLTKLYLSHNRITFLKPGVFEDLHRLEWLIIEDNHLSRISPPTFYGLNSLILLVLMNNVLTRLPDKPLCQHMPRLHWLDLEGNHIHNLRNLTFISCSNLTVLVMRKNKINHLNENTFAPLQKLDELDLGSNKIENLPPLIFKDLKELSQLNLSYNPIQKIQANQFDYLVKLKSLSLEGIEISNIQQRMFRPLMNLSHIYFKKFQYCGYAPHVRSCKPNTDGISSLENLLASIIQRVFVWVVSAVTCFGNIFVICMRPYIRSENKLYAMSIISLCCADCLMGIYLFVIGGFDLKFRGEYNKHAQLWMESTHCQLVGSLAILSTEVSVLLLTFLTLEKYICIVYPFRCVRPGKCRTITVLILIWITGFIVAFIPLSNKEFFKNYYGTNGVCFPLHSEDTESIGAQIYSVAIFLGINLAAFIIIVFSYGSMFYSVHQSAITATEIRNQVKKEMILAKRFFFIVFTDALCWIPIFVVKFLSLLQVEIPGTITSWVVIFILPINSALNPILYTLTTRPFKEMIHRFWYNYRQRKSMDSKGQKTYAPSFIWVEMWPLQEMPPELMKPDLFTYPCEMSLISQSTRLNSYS
RXFP1 agonist: agonists of human relaxin receptor RXFP1 | AID 2676 | Q9HBX9 | HEK293T-RXFP1 cAMP TR-FRET, 30 min; response scale: percent of porcine relaxin response, buffer zero | 0.3% of 370,000 active | Potency, µM (highest dose often 57.5 µM), actives largely listed as activators; active = well fitted activation curve with a large enough effect; inconclusive = small, poorly fitted or top-dose-only effect; note: nearly all actives have a fitted effect of over 60% in size
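HEK293 cells stably expressing RXFP1, treated 30 min at 37C with compounds plus PDE4 inhibitor Ro 20174; cAMP measured by HTRF TR-FRET. Normalized to buffer and 29 nM porcine relaxin; EC50 by Hill fit.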
gsp agonist: agonists of gsp mutant (McCune-Albright syndrome). gsp mutant cells, cAMP HTRF, 30 min. Potency, µM (doses to about 76.9 µM), most hits filed as activators. 0.13% of 340,000 active; active = well fitted activation curve with a large enough effect; inconclusive = small, poorly fitted or top-dose-only effect, or another doubt; inactive = no such curve, though single readings can be large or run the other way; cell line not stated here;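 note: phosphodiesterase inhibitor Ro 20-1724 added with compounds to block cAMP breakdown; nearly all actives have a fitted effect of over 60% in size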
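Cells stably selected in G418 were plated at 2000/well, grown 16-24 hr, then given compounds in DMSO with the PDE inhibitor […] (300 uM solution added) for 30 min at 37C; cAMP was read by HTRF.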
gsp antag: antagonizes gsp, the McCune-Albright syndrome mutation; gsp-mutant cells, cAMP HTRF, 30 min; Potency, µM (top dose mostly 76.9 µM), hits mostly inhibitors; 0.4% of 340,000 active; calls by dose curve; cell line not stated here;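 note: intracellular cAMP measured with PDE inhibitor Ro 20-1724 present during compound exposure; nearly all actives have a fitted effect of over 65% in size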
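HTRF cAMP read-out (cAMP-d2 plus anti-cAMP antibody-K in lysis buffer, 30 min RT). Before lysis, cells are exposed to compounds with […] for 30 min at 37C in DPBS containing Ca/Mg, BSA and Tween 20.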
Large screens that a line does not name were inactive. In the library only some 0.9% were active in any assay of this set; here they are far more common.

COc1cccc2[nH]c(C(=O)NCc3ccc4c(c3)CCN4C(=O)c3ccc(F)cc3)cc12	RXFP1 antagonist -68 (no result: gsp agonist, gsp antag)
COc1ccc(CC(=O)Nc2ccc(S(=O)(=O)Nc3onc(C)c3C)cc2)cc1OC	RXFP1 antagonist -113
CCCCCC(O)(c1ccc(OC)cc1)C(CN1CCOCC1)c1ccccc1 (centres undefined)	RXFP1 antagonist -61
O=C(c1cccc(Oc2ccc([N+](=O)[O-])cc2Cl)c1)N1CCCCC1	none
Cc1ccccc1C(=O)c1cccn1CC(=O)NCCN1CCN(c2cccc(C)c2C)CC1	RXFP1 antagonist -69
COc1ccccc1CN1CCC(CNC(=O)c2cnn(-c3ccc(C)c(C)c3)c2C2CCN(C(=O)OC(C)(C)C)CC2)CC1	RXFP1 antagonist inconclusive (no result: gsp agonist, gsp antag)
Cc1ccc(-c2nn(-c3ccccc3)cc2/C=N/O)cc1	RXFP1 antagonist -64
O=C(NCc1ccccc1Cl)c1ccc(CS(=O)(=O)c2ccc(Br)cc2)o1	none (no result: RXFP1 antagonist, gsp agonist, gsp antag)
c1ccc(CCNc2ncnc3ccccc23)cc1	none
CCCS(=O)(=O)c1nc(S(=O)(=O)c2ccc(C)cc2)c(N2CC(C)OC(C)C2)s1 (centres undefined)	gsp agonist inconclusive
O=C1CC(c2cccc([N+](=O)[O-])c2)c2c(ccc3ccccc23)N1 (centres undefined)	gsp antag 40µM
Cc1cccc(NC(=O)C2CCN(S(=O)(=O)c3c(C)c(C)cc(C)c3C)CC2)n1	RXFP1 antagonist -78.8
CN1N=C2c3ccccc3CCC2C1c1ccc(F)cc1 (centres undefined)	none
Cc1ccc(CNC(=O)CN(C)S(=O)(=O)c2ccc3c(c2)n(C)c(=O)c(=O)n3C)cc1	RXFP1 antagonist -68
Cc1cccc(Cl)c1NC(=O)N1CCN(c2ccnc3cc(Cl)ccc23)CC1	gsp antag 28.2µM
Cc1ccc(C(=O)C(=O)O)cc1C	none (no result: RXFP1 agonist, gsp agonist, gsp antag)
Fc1ccc(C(c2ccc(F)cc2)N2CCNCC2)cc1	none (no result: RXFP1 agonist, gsp agonist, gsp antag)
Cc1ccc(S(=O)(=O)CC(=O)Nc2sc3c(c2C(N)=O)CCCC3)cc1	none (no result: gsp agonist, gsp antag)
O/N=C/c1cn(-c2ccccc2)nc1-c1cccnc1	none
O=C(O)c1ccccc1NN=Cc1ccccc1	RXFP1 antagonist inconclusive, gsp antag 25.1µM (no result: RXFP1 agonist)
O=C(NC1CCCCC1)c1ccc(CNc2nc(=S)[nH]c3ccccc23)cc1	RXFP1 antagonist -80.8
CSCCC(NC(=O)c1ccco1)C(=O)Nc1ccc(C)cn1 (centres undefined)	none
Cc1ccc(C(=O)Oc2ccc(C(O)CNC(C)(C)C)cc2OC(=O)c2ccc(C)cc2)cc1 (centres undefined)	none (no result: RXFP1 agonist, gsp agonist, gsp antag)
COc1ccccc1NC(=O)COc1ccc(-c2nn(C)c(=O)c3ccccc23)cc1	gsp antag 28µM
CC1=C(C(=O)Nc2cccnc2)C(c2ccc(Cl)cc2)n2nc(SCc3ccccc3)nc2N1 (centres undefined)	none (no result: RXFP1 antagonist, gsp agonist, gsp antag)
O=C1NC(=S)SC1=Cc1ccc(F)cc1	none (no result: RXFP1 agonist)
N#C/C(=C\Nc1ccccc1O)c1nc2ccccc2o1	RXFP1 antagonist inconclusive, gsp antag 50µM
O=[N+]([O-])c1ccc(S(=O)Cc2ccccc2)c([N+](=O)[O-])c1 (centres undefined)	RXFP1 antagonist -103 (no result: RXFP1 agonist)
Fc1cnc(N/N=C/c2ccc(-c3ccc(Br)cc3)o2)nc1N1CCOCC1	none
COc1ccc(Cl)cc1NC(=O)Cn1c(=O)n(Cc2ccco2)c(=O)c2ccc(C(=O)NC3CCCC3)cc21	none (no result: RXFP1 antagonist, gsp agonist, gsp antag)
Cc1cc(C(=O)CSc2nc3ccccc3c(=O)n2C)c(C)n1Cc1ccc2c(c1)OCO2	RXFP1 agonist 20µM, gsp antag inconclusive
Cc1c(Cl)cccc1NC(=O)c1cc(-c2cccc(Cl)c2)on1	none (no result: gsp agonist, gsp antag)
O=C(CN1C(=O)COc2ccc(S(=O)(=O)N3CCCCCC3)cc21)N1CCN(c2cccc(Cl)c2)CC1	none (no result: RXFP1 antagonist, gsp agonist, gsp antag)
CCN1C(=O)C2(C(C(=O)c3ccc(C)o3)=C(O)C(=O)N2CCCN2CCOCC2)c2ccccc21 (centres undefined)	none
N#CC(c1ccccc1)C(CC(=NO)c1ccccc1)c1ccccc1 (centres undefined)	RXFP1 antagonist -90.8 (no result: RXFP1 agonist, gsp antag)
CC(=O)Nc1scc(-c2ccccc2)[n+]1-c1ccc(C)cc1	gsp antag 50.1µM
Cn1c(-c2ccc([N+](=O)[O-])cc2)nc2ccccc21	RXFP1 agonist inconclusive, gsp agonist 2.2µM
CN1N=C(C(N)=O)CCC1=O	none (no result: RXFP1 agonist, gsp agonist, gsp antag)
Oc1cccc(C2c3[nH]c4ccccc4c3CCN2Cc2ccc3c(c2)CCO3)c1 (centres undefined)	RXFP1 antagonist -60.8
CC(C)c1ccc(NC(=O)C(Cc2ccccc2)n2cccc2)cc1 (centres undefined)	RXFP1 antagonist -71 (no result: gsp agonist, gsp antag)
O=C(Nc1cccc([N+](=O)[O-])c1)c1cc2ccccc2cc1O	RXFP1 antagonist -69.5, gsp antag 14.1µM
COc1ccc(CNc2ncnc3c2nc2n3CCCC2)cc1	none (no result: gsp agonist, gsp antag)
Cc1cc(C)c(O)c(-c2n[nH]c3c2C(c2cccc(O)c2)N(Cc2ccco2)C3=O)c1 (centres undefined)	RXFP1 antagonist -80
CCN(CC)CCN(C(=O)c1ccc([N+](=O)[O-])cc1)c1nc2c(OC)cccc2s1	gsp agonist 12.6µM
Cc1cccc(S(=O)(=O)C(C#N)c2nc3ccccc3nc2N2CC(C)OC(C)C2)c1 (centres undefined)	none
COc1ccc(CNC(=O)C(=O)NCC(c2cccnc2)N2CCN(c3ccccc3)CC2)cc1 (centres undefined)	none (no result: gsp agonist, gsp antag)
Cn1ncc2cc(NC(=S)NC(=O)c3ccccc3)ccc21	gsp antag 40µM
N#C/C(=C/c1ccc(Sc2nc3ccccc3[nH]2)o1)c1cccc(F)c1	gsp antag 35µM
Oc1cccc(C2c3[nH]c4ccccc4c3CCN2Cc2ccoc2)c1 (centres undefined)	none
COCCNC(=O)c1ccc(-n2c(-c3ccccc3)cc3c2CCC(C)C3)cc1 (centres undefined)	RXFP1 antagonist -71 (no result: gsp agonist, gsp antag)
CC(=O)N(Cc1cccnc1)c1nc2c(F)cc(F)cc2s1	none (no result: gsp agonist, gsp antag)
COc1ccc(-c2csc(NC(=O)CN3C(=O)CCC3=O)n2)cc1	none
CCCS(=O)(=O)c1nc(S(=O)(=O)c2ccc(C)cc2)c(NCCCN2CCCC2=O)s1	gsp agonist 2.8µM
COc1ccc(N=C2O/C(=C/c3sc(=S)n(CC4CCCO4)c3O)N=C2C#N)cc1 (centres undefined)	RXFP1 antagonist -88, gsp antag 35µM
Cc1cc(NCCCO)n2nc(-c3cccs3)cc2n1	none
O=c1oc2ccc3ccccc3c2cc1-c1nnc(Nc2ccc(F)cc2)s1	none (no result: gsp agonist, gsp antag)
Cc1noc(NS(=O)(=O)c2ccc(NC(=O)c3nn(-c4ccccc4)ccc3=O)cc2)c1C	RXFP1 agonist inconclusive, gsp agonist 14µM
S=c1nc2c(n[nH]1)c1ccccc1n2CCc1ccccc1	RXFP1 antagonist -114.6

High-throughput results (PubChem)
